About 79,000 compounds went through this panel and 15% of them were active in at least one assay; those are over-represented in the sample as a whole. Activity calls are given as the source filed them. Rule as the data show it: active = growth inhibition above about 70%; inactive = the rest.
Key:
[1] = NCI Yeast Anticancer Drug Screen. Data for the rad52 strain (AID 147);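 also: 0% = growth of vehicle-treated control cultures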; settings: S. cerevisiae rad52 mutant growth inhibition, stronger effect = higher value
How it was run: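 Inhibition of yeast growth, referenced to vehicle controls, was the measured output for a strain with defective DNA damage repair.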

[2] = NCI Yeast Anticancer Drug Screen. Data for the wt1 strain (AID 149);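 also: 0% = growth of vehicle-treated wt1 cultures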; settings: S. cerevisiae wt1 strain (SPY 50644) growth inhibition, stronger effect = higher value
How it was run: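 Growth inhibition read against vehicle controls after compound exposure of the wt1 yeast strain.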

[3] = NCI Yeast Anticancer Drug Screen. Data for the rad50EPP+ strain (AID 151);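 also: 0% = growth of vehicle-treated control cultures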; settings: S. cerevisiae rad50 mutant strain, stronger effect = higher value
How it was run: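 Genetically defined yeast (rad50EPP+, DNA damage repair alteration) is grown with compound, and inhibition of growth is expressed relative to vehicle-treated controls.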

[4] = NCI Yeast Anticancer Drug Screen. Data for the mgt1 strain (AID 153); settings: S. cerevisiae mgt1 mutant growth inhibition, stronger effect = higher value
How it was run: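 In the mgt1 strain, test compounds were added and growth inhibition was determined relative to vehicle-treated controls.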

[5] = NCI Yeast Anticancer Drug Screen. Data for the rad50 strain (AID 155);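 also: 0% = growth of vehicle-only cultures of the same strain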; settings: S. cerevisiae rad50 strain growth inhibition, stronger effect = higher value
How it was run: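 Readout: growth inhibition relative to vehicle-treated cultures. Compound exposure was carried out in a genetically defined yeast strain deficient in DNA damage repair.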

[6] = NCI Yeast Anticancer Drug Screen. Data for the mec2-1 strain (AID 157); settings: S. cerevisiae mec2-1 strain, stronger effect = higher value
How it was run: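 Each compound was tested on mec2-1 yeast, a strain altered in DNA damage repair or cell cycle control. Growth inhibition is reported relative to vehicle.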

[7] = NCI Yeast Anticancer Drug Screen. Data for the rad14 strain (AID 159);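 also: 0% = growth of vehicle-treated control cultures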; settings: S. cerevisiae rad14 strain growth inhibition, stronger effect = higher value
How it was run: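 Growth inhibition vs vehicle controls; genetically altered yeast strain (DNA damage repair defect) treated with test compounds.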

[8] = NCI Yeast Anticancer Drug Screen. Data for the sgs1 mgt1 strain (AID 161);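 also: 0% = growth of cultures given vehicle only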; settings: S. cerevisiae sgs1 mgt1 strain, stronger effect = higher value
How it was run: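 Inhibition of yeast growth, normalised to vehicle-treated controls, is reported for a strain bearing genetic alterations in DNA damage repair.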

[9] = NCI Yeast Anticancer Drug Screen. Data for the CLN2oe strain (AID 163);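 also: 0% = growth of vehicle-only control cultures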; settings: S. cerevisiae CLN2oe strain, stronger effect = higher value
How it was run: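 First, the altered yeast strain was treated with each compound; second, its growth was measured; finally, inhibition was derived by comparison with vehicle controls.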

[10] = NCI Yeast Anticancer Drug Screen. Data for the cln2 rad14 strain (AID 165);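 also: 0% = growth equal to vehicle treated cultures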; settings: S. cerevisiae cln2 rad14 strain, stronger effect = higher value
How it was run: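 Test compounds were added to cln2 rad14 yeast cultures; inhibition of growth was then determined by comparison with vehicle treatment.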

[11] = NCI Yeast Anticancer Drug Screen. Data for the bub3 strain (AID 167); settings: S. cerevisiae bub3 mutant strain, stronger effect = higher value
How it was run: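 Readout: yeast growth inhibition, expressed relative to vehicle-only wells. The test organism is a mutant strain from a panel with lesions in DNA repair or checkpoint genes.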

[12] = NCI Yeast Anticancer Drug Screen. Data for the wt2 strain (AID 169);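 also: 0% = growth of vehicle-treated yeast cultures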; settings: S. cerevisiae wt2 strain growth inhibition, stronger effect = higher value
How it was run: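 The panel's yeast strains carry defined changes in DNA repair or cell cycle genes. Each strain is grown with compound, and growth loss is scored relative to vehicle.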

[13] = NCI Yeast Anticancer Drug Screen. Data for the mlh1 strain (AID 171);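 also: 0% = growth of vehicle-treated control cultures of the same strain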; settings: S. cerevisiae mlh1 strain growth inhibition, stronger effect = higher value
How it was run: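 Inhibition values reflect reduced yeast growth in the presence of compound, referenced to vehicle controls, using a strain chosen for its alteration in DNA repair or cell cycle control.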

[14] = NCI Yeast Anticancer Drug Screen. Data for the sgs1 strain (AID 173);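 also: 0% = growth of vehicle-only control cultures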; settings: S. cerevisiae sgs1 mutant, stronger effect = higher value
How it was run: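 Vehicle-treated cultures served as reference for growth inhibition of a yeast strain altered in DNA damage repair or cell cycle control after compound exposure.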

[15] = NCI Yeast Anticancer Drug Screen. Data for the mlh1 rad18 strain (AID 175); settings: S. cerevisiae mlh1 rad18 strain growth inhibition, stronger effect = higher value
How it was run: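 Inhibition values reflect reduced growth of mutant yeast versus vehicle-treated controls following compound exposure; the mutations affect DNA damage repair.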

[16] = at 5.0 µM (retest, dose inferred, filed as 0.5)
[17] = at 50.0 µM (retest, dose inferred, filed as 5.0)

Measured: growth inhibition

S=C(NCc1ccccn1)N/N=C/c1ccccn1
inactive: [3]; at 1.2 µM 34% | [3]; at 3.7 µM 63% | [5]; [16] 40% | [6]; [16] 33% | [8]; [16] 69% | [10]; [16] -1% | [11]; [16] -10% | [15]; [16] 5%
active: [1]; at 1.2 µM 98% | [1]; at 3.7 µM 99% | [1]; at 11.0 µM 99% | [1]; at 33.0 µM 99% | [1]; at 100.0 µM 98% | [2]; at 1.2 µM 98% | [2]; at 3.7 µM 98% | [2]; at 11.0 µM 99% | [2]; at 33.0 µM 99% | [2]; at 100.0 µM 99% | [3]; at 11.0 µM 87% | [3]; at 33.0 µM 93% | [3]; at 100.0 µM 96% | [4]; at 1.2 µM 97% | [4]; at 3.7 µM 98% | [4]; at 11.0 µM 99% | [4]; at 33.0 µM 99% | [4]; at 100.0 µM 99% | [5]; at 1.2 µM 97% | [5]; at 3.7 µM 98% | [5]; at 11.0 µM 98% | [5]; at 33.0 µM 98% | [5]; [17] 99% | [5]; at 50.0 µM 75.5% | [5]; at 100.0 µM 98% | [6]; at 1.2 µM 97% | [6]; at 3.7 µM 98% | [6]; at 11.0 µM 99% | [6]; at 33.0 µM 99% | [6]; [17] 99% | [6]; at 50.0 µM 84.2% | [6]; at 100.0 µM 99% | [7]; at 1.2 µM 98% | [7]; at 3.7 µM 99% | [7]; at 11.0 µM 99% | [7]; at 33.0 µM 99% | [7]; at 100.0 µM 99% | [8]; [17] 99% | [8]; at 50.0 µM 90.1% | [9]; at 1.2 µM 97% | [9]; at 3.7 µM 99% | [9]; at 11.0 µM 99% | [9]; at 33.0 µM 99% | [9]; at 100.0 µM 99% | [10]; [17] 99% | [10]; at 50.0 µM 89.7% | [11]; at 1.2 µM 94% | [11]; at 3.7 µM 98% | [11]; at 11.0 µM 99% | [11]; at 33.0 µM 99% | [11]; [17] 99% | [11]; at 50.0 µM 90.1% | [11]; at 100.0 µM 98% | [12]; at 1.2 µM 97% | [12]; at 3.7 µM 98% | [12]; at 11.0 µM 98% | [12]; at 33.0 µM 99% | [12]; at 100.0 µM 99% | [13]; at 1.2 µM 96% | [13]; at 3.7 µM 98% | [13]; at 11.0 µM 98% | [13]; at 33.0 µM 97% | [13]; at 100.0 µM 98% | [14]; at 1.2 µM 99% | [14]; at 3.7 µM 98% | [14]; at 11.0 µM 98% | [14]; at 33.0 µM 99% | [14]; at 100.0 µM 99% | [15]; [17] 99% | [15]; at 50.0 µM 90.7%

NC(N)=NS(=O)(=O)c1ccc(Nc2c3ccccc3nc3c(C(=O)NC(CO)(CO)CO)cccc23)cc1
inactive: [1]; at 1.2 µM 1% | [1]; at 3.7 µM 9% | [1]; at 11.0 µM 25% | [1]; at 33.0 µM 66% | [2]; at 1.2 µM -1% | [2]; at 3.7 µM 0% | [2]; at 11.0 µM 0% | [2]; at 33.0 µM -1% | [2]; at 100.0 µM 2% | [3]; at 1.2 µM 1% | [3]; at 3.7 µM 5% | [3]; at 11.0 µM 15% | [3]; at 33.0 µM 44% | [4]; at 1.2 µM 2% | [4]; at 3.7 µM -1% | [4]; at 11.0 µM -2% | [4]; at 33.0 µM 1% | [4]; at 100.0 µM 4% | [5]; at 1.2 µM 3% | [5]; at 3.7 µM 9% | [5]; [16] 6% | [5]; at 11.0 µM 27% | [5]; at 33.0 µM 64% | [6]; at 1.2 µM -1% | [6]; at 3.7 µM -1% | [6]; [16] 1% | [6]; at 11.0 µM 1% | [6]; at 33.0 µM 3% | [6]; [17] -13% | [6]; at 50.0 µM 8.65% | [6]; at 100.0 µM 13% | [7]; at 1.2 µM -1% | [7]; at 3.7 µM 3% | [7]; at 11.0 µM 3% | [7]; at 33.0 µM 3% | [7]; at 100.0 µM 10% | [8]; [16] 8% | [8]; [17] -3% | [8]; at 50.0 µM -20.5% | [9]; at 1.2 µM 2% | [9]; at 3.7 µM 2% | [9]; at 11.0 µM 4% | [9]; at 33.0 µM 1% | [9]; at 100.0 µM 1% | [10]; [16] 35% | [10]; [17] 3% | [10]; at 50.0 µM -9.45% | [11]; at 1.2 µM -1% | [11]; at 3.7 µM 2% | [11]; [16] -11% | [11]; at 11.0 µM 2% | [11]; at 33.0 µM 0% | [11]; [17] 15% | [11]; at 50.0 µM -5.3% | [11]; at 100.0 µM -2% | [12]; at 1.2 µM -1% | [12]; at 3.7 µM -2% | [12]; at 11.0 µM -1% | [12]; at 33.0 µM -1% | [12]; at 100.0 µM 4% | [13]; at 1.2 µM -1% | [13]; at 3.7 µM 0% | [13]; at 11.0 µM 0% | [13]; at 33.0 µM 0% | [13]; at 100.0 µM 5% | [14]; at 1.2 µM -1% | [14]; at 3.7 µM 1% | [14]; at 11.0 µM 2% | [14]; at 33.0 µM 2% | [14]; at 100.0 µM 8% | [15]; [16] 12% | [15]; [17] 12% | [15]; at 50.0 µM 15.7%
active: [1]; at 100.0 µM 91% | [3]; at 100.0 µM 85% | [5]; [17] 94% | [5]; at 50.0 µM 70.8% | [5]; at 100.0 µM 89%
